In PubChem BioAssay (NCI):
The panel holds about 83,000 compounds, 20% with a hit somewhere; the sample as a whole holds those more often.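 Compound tested at a single concentration for 48 hours in 96-well plates; a percent growth value below 10 was scored as active.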 A number with no mark means an inactive call. The source made the active and inactive calls.

These molecules were tested on HL-60(TB) leukemia (assay: NCI-60 one-dose screen, 48 h (100 = growth as untreated, 0 = no growth, -100 = all killed)). Conditions: 10 µM unless noted.

Structure (SMILES)	growth
COc1ccc(/C=c2\sc3n(c2=O)NC2C(N=3)N(C)C(=O)N2C)cc1 (stereo not given)	98.4%
CCCCC(CCCC)(S(=O)(=O)CC)S(=O)(=O)CC	94.7%
FC(F)(F)c1ccc2c(c1)n1cnnc1c1nncn21	104%
COc1ccc2c(c1)c(-c1nc(-c3cn(C)c4ccncc34)cs1)cn2C	81.7%
COc1cc(C2CC(=O)Nc3c2c(C)nn3-c2nc3ccccc3[nH]2)cc(OC)c1OC (stereo not given)	108%
COC1=C(OC)C(=O)C=CC1=O	60.8%
COCCn1cc(-c2csc(-c3c[nH]c4ccc(F)cc34)n2)c2cccnc21	13.9%
CC1(C)C(=O)/C(=C\c2cccnc2)C[C@]2(C)[C@H]3CC[C@@H]4[C@H]5[C@H](C(=O)/C=C/c6cccnc6)CC[C@]5(C(=O)O)CC[C@@]4(C)[C@]3(C)CC[C@@H]12	0.806% [100 µM] (active)
CSc1nc(-c2cccc(NC(=O)CCl)c2)c(C#N)c(=O)n1C	-22.1% (active)
CC(=O)CSc1ncnc2nc[nH]c12	103%
Cn1c(NCCc2ccc(O)c(O)c2)nc2c1c(=O)n(Cc1ccc(Cl)cc1)c(=O)n2C	13.2%
Cc1ccc(/C=C/c2c(C(=O)/C=C/c3ccccc3)c(C)nc3ccccc23)cc1	14.8%
CCN1CCN(CCNc2nccc(-c3c(-c4ccc(F)c(O)c4)nc4occn34)n2)S1(=O)=O	1.1% (active)
CN1C(=O)C2(SCC(C(=O)NCc3ccccc3)N2C(=O)C2CCCCC2)c2ccccc21 (stereo not given)	80.4%
COc1cc(-c2nc3sccn3c2-c2ccnc(NCCNS(=O)(=O)c3ccccc3)n2)ccc1F	60.2%
O=C1C2CC3C(CC2C(=O)[N]1[Sn]([c]1ccccc1)([c]1ccccc1)[c]1ccccc1)C1(Cl)C(Cl)=C(Cl)C3(Cl)C1(Cl)Cl (stereo not given)	-58% (active)
COc1ccc(-c2nc3ccc(Cc4ccc5nc(-c6ccc(OC)cc6)[nH]c5c4)cc3[nH]2)cc1	9.66% (active)
COc1ccc(-c2cc(-c3ccccc3)nc(SCCCC(=O)NO)n2)cc1	-31.2% (active)
CCOC(=O)c1c(NC(=O)c2ccccc2)sc2c(O)c(CN(CC)CC)ccc12	0.395% (active)
NC(=O)N/N=C/c1ccc(Br)o1	95.8%

Structure (SMILES)	growth
[2H]c1nc(Nc2ncc(F)c(-c3cc(F)c4nc(C)n(C(C)C)c4c3)n2)c([2H])c([2H])c1CN1CCN(CC)CC1	24.6%
O=C1NC(=O)C(c2cnc3ccccn23)=C1c1cn2c3c(cc(F)cc13)CN(C(=O)N1CCCCC1)CC2	48.1%
O=C1OCc2cccc3cccc1c23	84.9%
COc1ccc(Cl)cc1NC(=O)c1cc2c([nH]1)-c1nc(NC(=O)C(C)C)sc1CC2	90.9%
Cc1c(C(=O)NCCC(=O)NO)sc2ncnc(Nc3ccc(F)c(Cl)c3)c12	103%
O=C(O)CCCc1cnc2c3sccc3nc(SCc3c(Cl)cccc3Cl)n12	-26.5% (active)
COc1cc(OC)c(Cl)cc1N	131%
N#C/C(=C\c1ccc(F)cc1)n1nc2cccc(F)c2n1	8.65% (active)
C[n+]1c2ccccc2c(Nc2ccc(NS(=O)(=O)CCCCN=C(N)N)cc2)c2ccc(N)cc21	16.7%
c1coc2occoc=2o1	102%
O=C(N/N=C/c1cc([N+](=O)[O-])ccc1O)c1cccc2ccccc12	-14% (active)
COc1cc(C2CC(c3cccc(Nc4ccncc4)c3)=Nc3c(N)ncnc3N2)cc(OC)c1OC (stereo not given)	83.7%
Cc1ccc(C(C)C)c(OCC(=O)O)c1	117%
Cc1[nH]c(-c2nc3ccccc3[nH]2)c(C)c1C(=O)N1CCc2sccc2C1	99.3%
COc1ccc([C@H]2c3cc(OC)c(OC)cc3C=C(C=O)C2CO)cc1OC (stereo not given in full)	-13.9% (active)
N#C/C(=C\c1ccc([N+](=O)[O-])cc1)n1nnc2cc(F)c(F)cc21	-27% (active)
COc1ccc2c(c1)sc1nc(-c3ccccc3)c(-c3cccc4ccccc34)n12	6.59% (active)
COc1ccc(CCCc2c3[n+](cc4c(OC)c(OC)ccc24)CCc2cc4c(cc2-3)OCO4)cc1	36.6%
C=C1C(=O)O[C@H]2[C@H]1CC/C(Cn1cc(CNC(=O)Cc3cn(C(=O)c4ccc(Cl)cc4)c4ccc(OC)cc34)nn1)=C\CC[C@@]1(C)O[C@@H]21	-53.4% (active)
C[n+]1c2ccccc2nc2ccccc21	13.3%
